The campaign covered roughly 5,500 compounds. About 2,000 (36%) were called active. Another 18% or so got no clear call; they are omitted. Rule as the data show it: active = normalized growth mostly below about 0.91 (no sharp cut-off); inconclusive = no clear call, values can overlap the other calls; inactive = mostly above about 0.92. The list shows a part of the results.
Test: chemical genetic growth profiling, strain panel (AID 1159580);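 also: tested at 20 µM; growth read once vehicle control cultures reached saturation at 30 °C; 1 = growth at the plate median or of vehicle wells; lower values mean less growth of the strain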
Details: growth OD

Measured: normalized growth

O=C(Oc1cc(OC(=O)c2ccccc2)c2c(c1)O[C@H](c1ccc(OC(=O)c3ccccc3)c(OC(=O)c3ccccc3)c1)[C@@H](OC(=O)c1ccccc1)C2)c1ccccc1
inactive: S. cerevisiae deletion strains, locus YAL021C, strain ccr4, active compounds read low 1.01 | S. cerevisiae deletion strains, locus YAL026C, strain drs2, active compounds read low 0.998 | S. cerevisiae deletion strains, locus YAL030W, strain snc1, active compounds read low 0.991 | S. cerevisiae deletion strains, locus YBL061C, strain skt5, active compounds read low 0.99 | S. cerevisiae deletion strains, locus YBR009C, strain hhf1, active compounds read low 0.982 | S. cerevisiae deletion strains, locus YBR021W, strain FUR4, active compounds read low 1.07 | S. cerevisiae deletion strains, locus YBR023C, strain chs3, active compounds read low 0.999 | S. cerevisiae deletion strains, locus YBR171W, strain sec66, active compounds read low 0.997 | S. cerevisiae deletion strains, locus YBR229C, strain ROT2, active compounds read low 1.04 | S. cerevisiae deletion strains, locus YBR231C, strain swc5, active compounds read low 0.99 | S. cerevisiae deletion strains, locus YBR279W, strain paf1, active compounds read low 1 | S. cerevisiae deletion strains, locus YCL011C, strain gbp2, active compounds read low 0.987 | S. cerevisiae deletion strains, locus YCL016C, strain dcc1, active compounds read low 0.994 | S. cerevisiae deletion strains, locus YCL029C, strain bik1, active compounds read low 1.05 | S. cerevisiae deletion strains, locus YCL061C, strain MRC1, active compounds read low 0.999 | S. cerevisiae deletion strains, locus YCL069W, strain vba3, active compounds read low 1 | S. cerevisiae deletion strains, locus YCR088W, strain abp1, active compounds read low 0.993 | S. cerevisiae deletion strains, locus YDL005C, strain med2, active compounds read low 0.991 | S. cerevisiae deletion strains, locus YDL035C, strain GPR1, active compounds read low 1.04 | S. cerevisiae deletion strains, locus YDL040C, strain nat1, active compounds read low 0.991 | S. cerevisiae deletion strains, locus YDL074C, strain BRE1, active compounds read low 1.14 | S. cerevisiae deletion strains, locus YDL101C, strain DUN1, active compounds read low 1.05 | S. cerevisiae deletion strains, locus YDL185W, strain tfp1, active compounds read low 1.06 | S. cerevisiae deletion strains, locus YDL192W, strain arf1, active compounds read low 1.07 | S. cerevisiae deletion strains, locus YDR001C, strain nth1, active compounds read low 0.994 | S. cerevisiae deletion strains, locus YDR069C, strain doa4, active compounds read low 0.986 | S. cerevisiae deletion strains, locus YDR101C, strain arx1, active compounds read low 1.03 | S. cerevisiae deletion strains, locus YDR137W, strain rgp1, active compounds read low 1.03 | S. cerevisiae deletion strains, locus YDR159W, strain sac3, active compounds read low 0.999 | S. cerevisiae deletion strains, locus YDR162C, strain NBP2, active compounds read low 1.03 | S. cerevisiae deletion strains, locus YDR195W, strain ref2 0.953 | S. cerevisiae deletion strains, locus YDR297W, strain sur2, active compounds read low 1 | S. cerevisiae deletion strains, locus YDR318W, strain mcm21, active compounds read low 1.04 | S. cerevisiae deletion strains, locus YDR334W, strain swr1, active compounds read low 0.992 | S. cerevisiae deletion strains, locus YDR335W, strain msn5, active compounds read low 0.999 | S. cerevisiae deletion strains, locus YDR388W, active compounds read low 1.04 | S. cerevisiae deletion strains, locus YDR392W, strain spt3, active compounds read low 0.927 | S. cerevisiae deletion strains, locus YDR502C, strain sam2, active compounds read low 1.06 | S. cerevisiae deletion strains, locus YEL003W, strain gim4, active compounds read low 0.994 | S. cerevisiae deletion strains, locus YEL037C, strain rad23, active compounds read low 0.991 | S. cerevisiae deletion strains, locus YEL061C, strain CIN8 (second series), active compounds read low 0.999 | S. cerevisiae deletion strains, locus YEL061C, strain CIN8, active compounds read low 1.02 | S. cerevisiae deletion strains, locus YER015W, strain faa2, active compounds read low 0.987 | S. cerevisiae deletion strains, locus YER016W, strain bim1, active compounds read low 0.991 | S. cerevisiae deletion strains, locus YER110C, active compounds read low 1.06 | S. cerevisiae deletion strains, locus YER111C, strain swi4, active compounds read low 0.999 | S. cerevisiae deletion strains, locus YER155C, strain BEM2 (second series), active compounds read low 0.993 | S. cerevisiae deletion strains, locus YER155C, strain BEM2, active compounds read low 1.04 | S. cerevisiae deletion strains, locus YER167W, strain BCK2, active compounds read low 1.03 | S. cerevisiae deletion strains, locus YFR010W, strain ubp6, active compounds read low 0.993 | S. cerevisiae deletion strains, locus YGL078C, strain dbp3, active compounds read low 1.04 | S. cerevisiae deletion strains, locus YGL086W, strain mad1, active compounds read low 1.04 | S. cerevisiae deletion strains, locus YGL167C, strain pmr1, active compounds read low 0.993 | S. cerevisiae deletion strains, locus YGL173C, strain kem1, active compounds read low 0.998 | S. cerevisiae deletion strains, locus YGL227W, strain vid30, active compounds read low 0.982 | S. cerevisiae deletion strains, locus YGL240W, strain doc1, active compounds read low 0.977 | S. cerevisiae deletion strains, locus YGL248W, strain PDE1, active compounds read low 1.08 | S. cerevisiae deletion strains, locus YGL253W, strain hxk2, active compounds read low 1 | S. cerevisiae deletion strains, locus YGR135W, strain pre9, active compounds read low 1.09 | S. cerevisiae deletion strains, locus YGR252W, strain gcn5, active compounds read low 1.17 | S. cerevisiae deletion strains, locus YHR013C, strain ard1, active compounds read low 0.958 | S. cerevisiae deletion strains, locus YHR027C, strain rpn1, active compounds read low 1 | S. cerevisiae deletion strains, locus YHR079C, strain IRE1 (second series), active compounds read low 1.05 | S. cerevisiae deletion strains, locus YHR094C, strain hxt1, active compounds read low 1.03 | S. cerevisiae deletion strains, locus YHR129C, strain ARP1, active compounds read low 1.05 | S. cerevisiae deletion strains, locus YHR142W, strain chs7, active compounds read low 1.03 | S. cerevisiae deletion strains, locus YHR200W, strain rpn10, active compounds read low 1.05 | S. cerevisiae deletion strains, locus YIL066C, strain RNR3, active compounds read low 1.05 | S. cerevisiae deletion strains, locus YIL073C, strain SPO22, active compounds read low 1.16 | S. cerevisiae deletion strains, locus YIL125W, strain kgd1, active compounds read low 1.02 | S. cerevisiae deletion strains, locus YIR030C, strain dcg1, active compounds read low 1.03 | S. cerevisiae deletion strains, locus YJL092W, strain hpr5, active compounds read low 0.993 | S. cerevisiae deletion strains, locus YJL095W, strain BCK1 (second series), active compounds read low 0.998 | S. cerevisiae deletion strains, locus YJL095W, strain BCK1, active compounds read low 1.12 | S. cerevisiae deletion strains, locus YJL115W, strain asf1, active compounds read low 0.984 | S. cerevisiae deletion strains, locus YJL129C, strain trk1, active compounds read low 0.999 | S. cerevisiae deletion strains, locus YJL134W, strain LCB3, active compounds read low 1.03 | S. cerevisiae deletion strains, locus YJL154C, strain vps35, active compounds read low 0.997 | S. cerevisiae deletion strains, locus YJL164C, strain tpk1, active compounds read low 0.974 | S. cerevisiae deletion strains, locus YJL166W, strain qcr8, active compounds read low 0.986 | S. cerevisiae deletion strains, locus YJL168C, strain set2, active compounds read low 1.06 | S. cerevisiae deletion strains, locus YJL187C, strain SWE1 (second series), active compounds read low 1.07 | S. cerevisiae deletion strains, locus YJL187C, strain SWE1, active compounds read low 1 | S. cerevisiae deletion strains, locus YJR075W, strain HOC1, active compounds read low 1.05 | S. cerevisiae deletion strains, locus YKL009W, strain mrt4, active compounds read low 1.05 | S. cerevisiae deletion strains, locus YKL068W, active compounds read low 1.02 | S. cerevisiae deletion strains, locus YKL085W, strain MDH1 (second series), active compounds read low 1.01 | S. cerevisiae deletion strains, locus YKL085W, strain MDH1, active compounds read low 1.01 | S. cerevisiae deletion strains, locus YKL160W, strain elf1, active compounds read low 1.01 | S. cerevisiae deletion strains, locus YKL190W, strain CNB1, active compounds read low 0.999 | S. cerevisiae deletion strains, locus YKR001C, strain vps1, active compounds read low 1.08 | S. cerevisiae deletion strains, locus YKR026C, strain gcn3, active compounds read low 0.968 | S. cerevisiae deletion strains, locus YKR091W, strain srl3, active compounds read low 0.996 | S. cerevisiae deletion strains, locus YLL001W, strain dnm1, active compounds read low 1.01 | S. cerevisiae deletion strains, locus YLL026W, active compounds read low 0.985 | S. cerevisiae deletion strains, locus YLL041C, strain sdh2, active compounds read low 1 | S. cerevisiae deletion strains, locus YLR027C, strain aat2, active compounds read low 0.995 | S. cerevisiae deletion strains, locus YLR039C, strain RIC1, active compounds read low 1.24 | S. cerevisiae deletion strains, locus YLR058C, strain SHM2, active compounds read low 1.04 | S. cerevisiae deletion strains, locus YLR102C, strain apc9, active compounds read low 1.03 | S. cerevisiae deletion strains, locus YLR221C, strain rsa3, active compounds read low 1 | S. cerevisiae deletion strains, locus YLR258W, strain gsy2, active compounds read low 0.993 | S. cerevisiae deletion strains, locus YLR262C, strain YPT6 (second series), active compounds read low 0.993 | S. cerevisiae deletion strains, locus YLR268W, strain sec22, active compounds read low 1.04 | S. cerevisiae deletion strains, locus YLR320W, strain mms22, active compounds read low 0.975 | S. cerevisiae deletion strains, locus YLR330W, strain CHS5, active compounds read low 1.04 | S. cerevisiae deletion strains, locus YLR342W, strain FKS1 (second series), active compounds read low 1.06 | S. cerevisiae deletion strains, locus YLR342W, strain FKS1, active compounds read low 0.989 | S. cerevisiae deletion strains, locus YLR357W, strain rsc2, active compounds read low 0.979 | S. cerevisiae deletion strains, locus YLR370C, strain arc18, active compounds read low 0.999 | S. cerevisiae deletion strains, locus YLR371W, strain rom2, active compounds read low 1.08 | S. cerevisiae deletion strains, locus YLR384C, strain iki3, active compounds read low 1.01 | S. cerevisiae deletion strains, locus YLR418C, strain cdc73, active compounds read low 1.15 | S. cerevisiae deletion strains, locus YML016C, strain PPZ1, active compounds read low 1.02 | S. cerevisiae deletion strains, locus YML032C, strain rad52, active compounds read low 1.04 | S. cerevisiae deletion strains, locus YML120C, strain ndi1, active compounds read low 1.01 | S. cerevisiae deletion strains, locus YML124C, strain tub3, active compounds read low 1.03 | S. cerevisiae deletion strains, locus YMR058W, strain fet3, active compounds read low 0.999 | S. cerevisiae deletion strains, locus YMR078C, strain ctf18, active compounds read low 1.04 | S. cerevisiae deletion strains, locus YMR125W, strain sto1, active compounds read low 0.978 | S. cerevisiae deletion strains, locus YMR129W, active compounds read low 0.997 | S. cerevisiae deletion strains, locus YMR205C, strain PFK2, active compounds read low 0.973 | S. cerevisiae deletion strains, locus YMR223W, strain ubp8, active compounds read low 1.06 | S. cerevisiae deletion strains, locus YMR231W, strain pep5, active compounds read low 0.998 | S. cerevisiae deletion strains, locus YMR307W, strain GAS1, active compounds read low 1.16 | S. cerevisiae deletion strains, locus YNL067W, strain RPL9B, active compounds read low 0.984 | S. cerevisiae deletion strains, locus YNL071W, strain lat1, active compounds read low 1.01 | S. cerevisiae deletion strains, locus YNL128W, strain TEP1, active compounds read low 0.999 | S. cerevisiae deletion strains, locus YNL209W, strain ssb2, active compounds read low 1 | S. cerevisiae deletion strains, locus YNL233W, strain BNI4, active compounds read low 1.07 | S. cerevisiae deletion strains, locus YNL248C, strain rpa49, active compounds read low 1.01 | S. cerevisiae deletion strains, locus YNL250W, strain rad50, active compounds read low 1.05 | S. cerevisiae deletion strains, locus YNL271C, strain bni1, active compounds read low 1.03 | S. cerevisiae deletion strains, locus YNL298W, strain CLA4, active compounds read low 1.04 | S. cerevisiae deletion strains, locus YNL307C, strain MCK1, active compounds read low 1.06 | S. cerevisiae deletion strains, locus YNL322C, strain KRE1 (second series), active compounds read low 0.985 | S. cerevisiae deletion strains, locus YNR049C, strain mso1, active compounds read low 0.991 | S. cerevisiae deletion strains, locus YNR052C, strain pop2, active compounds read low 1.06 | S. cerevisiae deletion strains, locus YOL006C, strain TOP1, active compounds read low 1.32 | S. cerevisiae deletion strains, locus YOL012C, strain htz1 1.34 | S. cerevisiae deletion strains, locus YOL147C, strain pex11, active compounds read low 1.03 | S. cerevisiae deletion strains, locus YOR001W, strain rrp6, active compounds read low 0.994 | S. cerevisiae deletion strains, locus YOR061W, strain CKA2, active compounds read low 1.04 | S. cerevisiae deletion strains, locus YOR069W, strain VPS5, active compounds read low 1.03 | S. cerevisiae deletion strains, locus YOR070C, strain gyp1, active compounds read low 0.996 | S. cerevisiae deletion strains, locus YOR080W, strain dia2, active compounds read low 0.989 | S. cerevisiae deletion strains, locus YOR083W, strain WHI5, active compounds read low 1.02 | S. cerevisiae deletion strains, locus YOR106W, strain vam3, active compounds read low 1 | S. cerevisiae deletion strains, locus YOR136W, strain idh2, active compounds read low 1.04 | S. cerevisiae deletion strains, locus YOR144C, strain elg1, active compounds read low 1.04 | S. cerevisiae deletion strains, locus YOR184W, strain ser1, active compounds read low 1.05 | S. cerevisiae deletion strains, locus YOR265W, strain rbl2, active compounds read low 0.993 | S. cerevisiae deletion strains, locus YOR270C, strain vph1, active compounds read low 1.01 | S. cerevisiae deletion strains, locus YOR290C, strain snf2, active compounds read low 0.954 | S. cerevisiae deletion strains, locus YOR316C, strain cot1, active compounds read low 1.05 | S. cerevisiae deletion strains, locus YPL051W, strain arl3, active compounds read low 1 | S. cerevisiae deletion strains, locus YPL055C, strain LGE1, active compounds read low 1.07 | S. cerevisiae deletion strains, locus YPL078C, strain atp4, active compounds read low 1.01 | S. cerevisiae deletion strains, locus YPL106C, strain sse1, active compounds read low 0.975 | S. cerevisiae deletion strains, locus YPL240C, strain hsp82, active compounds read low 0.99 | S. cerevisiae deletion strains, locus YPR119W, strain clb2, active compounds read low 1.04 | S. cerevisiae deletion strains, locus YPR141C, strain kar3, active compounds read low 1.04 | S. cerevisiae deletion strains, locus YPR163C, strain tif3, active compounds read low 1.05 | S. cerevisiae deletion strains, locus YPR167C, strain met16, active compounds read low 1.07 | S. cerevisiae deletion strains, strain wtn01, active compounds read low 1.04 | S. cerevisiae strains, strain wild type, active compounds read low 1.04
